# Measurements: PubChem BioAssay (NCATS)
# Results filed as inconclusive are left out. A number with no mark means an inactive call. The call rests on the fitted dose curve; in most records, active means well fitted inhibition curve with a large enough effect; inconclusive means small, poorly fitted or top-dose-only effect; inactive means no such curve, though single readings can be large or run the other way.
# Biological target: Retinaldehyde dehydrogenase 3 (Homo sapiens) (UniProt P47895)
# Assay: qHTS for Inhibitors of the Aldehyde Dehydrogenase Family (ALDH1A3) Primary screen (AID 2061315);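 further: plate controls were DMSO vehicle for no effect and reference inhibitor for full effect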
# Conditions: ALDH inhibition qHTS; series mostly up to 56 µM; activity change, negative = inhibition: at the top concentration
row,SMILES,"activity change, negative = inhibition"
1,COc1ccc(OC2=NS(=O)(=O)c3ccccc32)cc1,-21.9%
2,Cc1cc(N[S+](=O)([O-])c2ccc(NC(=O)Cc3ccc(Cl)nc3)cc2)no1,-6.39%
3,Brc1cnc2nc(SCc3ccncc3)[nH]c2c1,5.29%
4,O=c1c2ccccc2nc2sc(NCc3ccc(Oc4ccccc4)cc3)nn12,-12.4%
5,CCCn1c(-c2ccc(F)cc2)nc2c(NCCN3CCOCC3)nc(C)nc21,-1.41%
6,CCC(=O)NC(c1ccco1)c1cc(Cl)c2cccnc2c1O (stereo unspecified),2.9%
7,CC1=C(C(=O)Nc2nc3ccccc3s2)C(c2[nH]ncc2Cl)N=C(Nc2nc3ccccc3o2)N1 (stereo unspecified),19.8%
8,CCCn1c(-c2ccc(F)cc2)nc2c(NCCCCN3CCCC3)nc(C)nc21,0.107%
9,COc1cccc(NC(=O)c2cc(-c3ccc(C)c(C)c3)nc3ccccc23)c1,6.19%
10,Cc1ccc(S(=O)(=O)Nc2cnccc2C(=O)Nc2nc(-c3cccc(F)c3)cs2)cc1,13.6%
11,CO[C@H]1/C=C/[C@@](C)(O)/C=C/C(=O)O[C@H](C)[C@@H](C)CC/C=C/1C,3.95%
12,COc1ccccc1CNC(=O)Nc1nnc(-c2ccncc2)s1,2.46%
13,CCN1CCCC1Cn1c(-c2ccccc2)nc2c(N(CCOC)CCOC)nc(C)nc21 (stereo unspecified),15.9%
14,COc1cc(O)c(C(CC(=O)N2CC(C)CC(C)C2)c2ccc3c(c2)OCCO3)c(OC)c1 (stereo unspecified),3.01%
15,O=C(O)c1ccc(O)c2ncc(NC3CCNCC3)cc12,-10.1%
16,CCCCNc1nc(C)nc2c1nc(-c1ccccc1)n2CCCN(C)C,7.43%
